Data on one sequence can be found in publication PMC7862700, “An all-to-all approach to the identification of sequence-specific readers for epigenetic DNA modifications on cytosine”.

Common to all, as to test: DAPPL (digital affinity profiling via proximity ligation, sequencing); 10 mM Tris-HCl pH 7.5, 50 mM NaCl, 1 mM DTT, 4% glycerol, room temperature, 30 min; GST-TFs on glutathione beads, 16-mer random dsDNA library, 0.1% formaldehyde crosslink after washing; high values mean tight binding
One test deals with T1, FEV (Homo sapiens, UniProt Q99581 1-238).
T1 sequence: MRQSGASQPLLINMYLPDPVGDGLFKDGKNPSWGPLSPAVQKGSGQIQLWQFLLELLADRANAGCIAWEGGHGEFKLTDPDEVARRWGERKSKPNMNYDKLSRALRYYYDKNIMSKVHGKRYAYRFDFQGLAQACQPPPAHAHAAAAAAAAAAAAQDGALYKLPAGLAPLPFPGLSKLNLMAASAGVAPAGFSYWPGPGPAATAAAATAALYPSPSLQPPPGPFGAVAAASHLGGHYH
The note with it: protein: recombinant; tags: N-terminal GST; dsDNA, one strand shown. The method, boiled down: (§1)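 Human transcription factors carrying a GST fusion were produced in yeast, bound to glutathione beads, tagged with DNA barcodes and pooled together with a tag-only sample. Each pool was held with 200 nmole of a random double-stranded 16-mer DNA library in Tris/NaCl/DTT/glycerol buffer for 30 min at room temperature, then washed, crosslinked in 0.1% formaldehyde, proximity-ligated with BsaI/T4 ligase (1 h, 37 °C), PCR-amplified and sequenced on an Illumina NextSeq500. Binding signal is the read frequency of each hexamer for a given factor divided by its frequency in the tag-only sample.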

The target in another test is ETV5 (Homo sapiens, UniProt P41161 1-510). The conditions noted are these: protein: recombinant; tags: N-terminal GST; dsDNA, one strand shown. The method, boiled down: as §1
Another test concerns the target HSF1 (Homo sapiens, UniProt Q00613 1-529). The note with it: protein: recombinant; tags: N-terminal GST; chain copies: 3; dsDNA, one strand shown. A digest of the protocol: as §1
For another test, the target named is T2, SPIC (Homo sapiens, UniProt Q8N5J4 1-248).
T2 sequence: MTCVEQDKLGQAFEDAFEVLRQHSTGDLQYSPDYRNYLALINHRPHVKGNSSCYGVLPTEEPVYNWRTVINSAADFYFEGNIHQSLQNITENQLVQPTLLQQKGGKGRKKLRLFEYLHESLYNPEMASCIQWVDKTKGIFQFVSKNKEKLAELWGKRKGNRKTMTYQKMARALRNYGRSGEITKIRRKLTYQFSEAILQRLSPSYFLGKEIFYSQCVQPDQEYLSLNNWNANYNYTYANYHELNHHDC
The conditions noted are these: protein: recombinant; tags: N-terminal GST; dsDNA, one strand shown. The method, boiled down: as §1

The target of a further test is ELF4 (Homo sapiens, UniProt Q99607 1-663). The conditions noted are these: protein: recombinant; tags: N-terminal GST; dsDNA, one strand shown. The method, boiled down: as §1
For the next test, the target named is T3, ELK4 (Homo sapiens, UniProt P28324-2 1-405).
T3 sequence: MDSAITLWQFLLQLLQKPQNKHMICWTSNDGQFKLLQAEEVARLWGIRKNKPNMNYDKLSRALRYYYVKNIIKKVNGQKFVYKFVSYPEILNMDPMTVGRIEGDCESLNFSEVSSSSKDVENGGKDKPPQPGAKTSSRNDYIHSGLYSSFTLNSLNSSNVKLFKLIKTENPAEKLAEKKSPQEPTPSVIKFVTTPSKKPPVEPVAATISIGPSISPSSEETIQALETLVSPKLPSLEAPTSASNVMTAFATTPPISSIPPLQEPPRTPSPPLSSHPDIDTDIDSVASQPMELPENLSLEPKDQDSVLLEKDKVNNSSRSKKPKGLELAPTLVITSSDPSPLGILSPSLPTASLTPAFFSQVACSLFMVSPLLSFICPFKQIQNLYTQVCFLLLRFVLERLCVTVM
The note with it: protein: recombinant; tags: N-terminal GST; dsDNA, one strand shown. A digest of the protocol: as §1

For the next test, the target named is T4, ETV2 (Homo sapiens, UniProt O00321 1-342).
T4 sequence: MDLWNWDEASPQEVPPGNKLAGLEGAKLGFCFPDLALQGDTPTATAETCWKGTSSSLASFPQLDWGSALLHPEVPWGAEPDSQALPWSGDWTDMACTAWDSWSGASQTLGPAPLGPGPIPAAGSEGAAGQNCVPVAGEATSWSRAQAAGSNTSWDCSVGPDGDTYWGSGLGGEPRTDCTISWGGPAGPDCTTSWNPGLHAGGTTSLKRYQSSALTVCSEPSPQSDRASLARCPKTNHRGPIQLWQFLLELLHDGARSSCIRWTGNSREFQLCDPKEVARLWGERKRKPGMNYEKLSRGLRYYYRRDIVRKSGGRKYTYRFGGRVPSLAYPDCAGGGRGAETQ
The note with it: protein: recombinant; tags: N-terminal GST; dsDNA, one strand shown. The method, boiled down: as §1

Another test deals with T5, ELF3 (Homo sapiens, UniProt P78545 1-371).
T5 sequence: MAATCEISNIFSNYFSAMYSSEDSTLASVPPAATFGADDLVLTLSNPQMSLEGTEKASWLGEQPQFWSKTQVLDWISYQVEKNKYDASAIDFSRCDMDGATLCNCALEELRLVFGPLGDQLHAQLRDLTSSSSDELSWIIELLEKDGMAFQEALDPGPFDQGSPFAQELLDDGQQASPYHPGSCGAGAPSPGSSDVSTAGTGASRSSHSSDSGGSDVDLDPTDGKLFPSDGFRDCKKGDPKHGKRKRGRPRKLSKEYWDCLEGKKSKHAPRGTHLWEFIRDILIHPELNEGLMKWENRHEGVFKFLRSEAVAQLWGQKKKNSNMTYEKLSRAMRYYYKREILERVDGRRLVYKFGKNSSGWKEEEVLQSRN
The note with it: protein: recombinant; tags: N-terminal GST; dsDNA, one strand shown. A digest of the protocol: as §1

The target in a further test is CRX (Homo sapiens, UniProt O43186 1-299). The conditions noted are these: protein: recombinant; tags: N-terminal GST; dsDNA, one strand shown. A digest of the protocol:
as §1

A further test concerns the target ETV1 (Homo sapiens, UniProt P50549 1-477). The note with it: protein: recombinant; tags: N-terminal GST; dsDNA, one strand shown. A digest of the protocol: as §1
The target in the next test is T6, ERF (Homo sapiens, UniProt P50548 1-548).
T6 sequence: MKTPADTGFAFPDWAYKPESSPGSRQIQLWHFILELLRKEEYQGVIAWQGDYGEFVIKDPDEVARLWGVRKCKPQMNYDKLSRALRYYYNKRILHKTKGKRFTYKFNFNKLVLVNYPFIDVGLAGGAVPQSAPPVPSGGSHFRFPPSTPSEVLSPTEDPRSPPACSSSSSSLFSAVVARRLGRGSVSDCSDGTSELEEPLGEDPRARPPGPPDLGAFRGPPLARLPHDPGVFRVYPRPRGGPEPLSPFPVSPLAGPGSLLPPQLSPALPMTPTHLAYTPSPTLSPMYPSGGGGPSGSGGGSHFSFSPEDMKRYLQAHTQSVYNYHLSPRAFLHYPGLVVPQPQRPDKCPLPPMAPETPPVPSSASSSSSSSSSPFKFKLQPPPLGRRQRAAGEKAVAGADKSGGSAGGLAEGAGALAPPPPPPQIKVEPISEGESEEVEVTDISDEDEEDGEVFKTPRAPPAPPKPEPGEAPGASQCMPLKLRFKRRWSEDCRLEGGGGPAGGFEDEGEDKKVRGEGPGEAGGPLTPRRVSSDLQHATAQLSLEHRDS
The conditions noted are these: protein: recombinant; tags: N-terminal GST; dsDNA, one strand shown. A digest of the protocol:
as §1

In the next test the target is T7, ETV3L (Homo sapiens, UniProt Q6ZN32 1-361).
T7 sequence: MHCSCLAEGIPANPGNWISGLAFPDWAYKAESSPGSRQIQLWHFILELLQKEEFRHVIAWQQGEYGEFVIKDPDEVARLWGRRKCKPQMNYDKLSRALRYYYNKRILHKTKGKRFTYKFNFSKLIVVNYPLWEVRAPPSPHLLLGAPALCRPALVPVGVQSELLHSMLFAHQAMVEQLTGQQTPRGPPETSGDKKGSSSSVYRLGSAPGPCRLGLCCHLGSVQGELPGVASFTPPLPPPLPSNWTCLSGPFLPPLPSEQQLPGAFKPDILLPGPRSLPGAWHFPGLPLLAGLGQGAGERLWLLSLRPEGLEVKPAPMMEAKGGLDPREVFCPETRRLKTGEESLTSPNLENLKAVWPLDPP
The conditions noted are these: protein: recombinant; tags: N-terminal GST; dsDNA, one strand shown. The method, boiled down:
as §1

In the next test the target is T8, ETS2 (Homo sapiens, UniProt P15036 1-469).
T8 sequence: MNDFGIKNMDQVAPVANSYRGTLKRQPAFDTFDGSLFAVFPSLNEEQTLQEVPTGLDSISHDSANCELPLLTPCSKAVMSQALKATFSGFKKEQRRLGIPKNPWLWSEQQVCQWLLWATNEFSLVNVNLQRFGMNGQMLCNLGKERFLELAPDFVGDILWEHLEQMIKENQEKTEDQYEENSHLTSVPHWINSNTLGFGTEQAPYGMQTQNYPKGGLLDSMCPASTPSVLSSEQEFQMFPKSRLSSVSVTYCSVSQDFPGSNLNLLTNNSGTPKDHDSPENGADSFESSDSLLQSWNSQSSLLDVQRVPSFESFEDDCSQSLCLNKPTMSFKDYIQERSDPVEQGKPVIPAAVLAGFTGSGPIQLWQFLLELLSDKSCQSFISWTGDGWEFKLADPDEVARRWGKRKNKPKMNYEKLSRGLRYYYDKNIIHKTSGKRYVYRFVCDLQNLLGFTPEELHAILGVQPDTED
The conditions noted are these: protein: recombinant; tags: N-terminal GST; dsDNA, one strand shown. A digest of the protocol:
as §1

The next test deals with T9, SPDEF (Homo sapiens, UniProt O95238 1-335).
T9 sequence: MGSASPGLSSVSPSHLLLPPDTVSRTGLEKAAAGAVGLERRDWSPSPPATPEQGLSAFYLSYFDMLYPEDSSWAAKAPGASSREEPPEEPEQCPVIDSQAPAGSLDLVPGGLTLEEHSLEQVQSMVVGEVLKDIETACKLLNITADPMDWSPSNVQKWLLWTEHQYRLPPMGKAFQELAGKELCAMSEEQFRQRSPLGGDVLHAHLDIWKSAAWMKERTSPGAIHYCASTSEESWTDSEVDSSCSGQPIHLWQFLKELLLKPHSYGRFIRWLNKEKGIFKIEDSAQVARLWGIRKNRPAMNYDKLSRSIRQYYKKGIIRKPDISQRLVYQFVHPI
The note with it: protein: recombinant; tags: N-terminal GST; dsDNA, one strand shown. The method, boiled down: as §1

The next test addresses T10, ETV7 (Homo sapiens, UniProt Q9Y603 1-341).
T10 sequence: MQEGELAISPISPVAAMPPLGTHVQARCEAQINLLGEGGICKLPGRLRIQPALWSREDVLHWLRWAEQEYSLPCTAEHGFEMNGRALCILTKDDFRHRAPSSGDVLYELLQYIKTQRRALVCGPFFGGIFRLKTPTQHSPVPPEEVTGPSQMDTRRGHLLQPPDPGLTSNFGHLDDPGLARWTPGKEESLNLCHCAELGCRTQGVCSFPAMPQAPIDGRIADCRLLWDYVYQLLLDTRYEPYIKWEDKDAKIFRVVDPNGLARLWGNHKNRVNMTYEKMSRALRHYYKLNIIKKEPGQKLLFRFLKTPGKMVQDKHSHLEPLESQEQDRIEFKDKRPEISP
The conditions noted are these: protein: recombinant; tags: N-terminal GST; dsDNA, one strand shown. A digest of the protocol:
as §1

For another test, the target named is T11, ELF5 (Homo sapiens, UniProt Q9UKW6-2 1-255).
T11 sequence: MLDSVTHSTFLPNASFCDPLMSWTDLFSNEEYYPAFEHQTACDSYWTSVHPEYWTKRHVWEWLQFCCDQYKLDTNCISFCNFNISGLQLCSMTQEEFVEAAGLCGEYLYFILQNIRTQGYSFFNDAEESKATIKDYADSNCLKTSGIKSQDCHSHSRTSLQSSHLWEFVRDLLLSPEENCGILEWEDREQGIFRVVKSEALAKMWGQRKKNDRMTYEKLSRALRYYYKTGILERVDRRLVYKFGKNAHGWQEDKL
The note with it: protein: recombinant; tags: N-terminal GST; dsDNA, one strand shown. A digest of the protocol: as §1

A further test concerns the target T12, ETV3 (Homo sapiens, UniProt P41162-2 1-143).
T12 sequence: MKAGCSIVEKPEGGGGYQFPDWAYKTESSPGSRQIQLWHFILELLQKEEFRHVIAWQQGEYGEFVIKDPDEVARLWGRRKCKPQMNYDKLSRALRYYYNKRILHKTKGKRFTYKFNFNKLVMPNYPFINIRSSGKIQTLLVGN
The note with it: protein: recombinant; tags: N-terminal GST; dsDNA, one strand shown. The method, boiled down: as §1

The target of the next test is ETV6 (Homo sapiens, UniProt P41212 1-452). The note with it: protein: recombinant; tags: N-terminal GST; dsDNA, one strand shown. The method, boiled down:
as §1

Sequence of ELF4 (Q99607 whole entry): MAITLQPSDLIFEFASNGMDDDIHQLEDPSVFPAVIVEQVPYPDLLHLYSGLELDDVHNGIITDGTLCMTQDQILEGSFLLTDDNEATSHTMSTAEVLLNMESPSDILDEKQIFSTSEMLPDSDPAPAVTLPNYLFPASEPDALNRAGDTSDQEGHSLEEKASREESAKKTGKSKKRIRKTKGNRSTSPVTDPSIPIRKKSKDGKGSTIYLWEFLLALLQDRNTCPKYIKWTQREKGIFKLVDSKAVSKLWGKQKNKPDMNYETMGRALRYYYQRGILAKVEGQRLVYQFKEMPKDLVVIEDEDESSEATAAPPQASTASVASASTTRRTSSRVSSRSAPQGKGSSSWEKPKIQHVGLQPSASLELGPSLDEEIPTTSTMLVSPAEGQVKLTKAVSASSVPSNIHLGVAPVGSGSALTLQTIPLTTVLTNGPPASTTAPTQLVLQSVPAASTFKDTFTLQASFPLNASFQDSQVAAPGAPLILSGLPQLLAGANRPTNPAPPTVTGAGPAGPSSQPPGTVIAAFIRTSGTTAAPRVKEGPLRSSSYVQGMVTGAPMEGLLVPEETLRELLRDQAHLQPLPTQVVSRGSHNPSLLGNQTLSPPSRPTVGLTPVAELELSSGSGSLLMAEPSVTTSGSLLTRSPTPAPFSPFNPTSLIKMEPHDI
Sequence of HSF1 (Q00613 whole entry): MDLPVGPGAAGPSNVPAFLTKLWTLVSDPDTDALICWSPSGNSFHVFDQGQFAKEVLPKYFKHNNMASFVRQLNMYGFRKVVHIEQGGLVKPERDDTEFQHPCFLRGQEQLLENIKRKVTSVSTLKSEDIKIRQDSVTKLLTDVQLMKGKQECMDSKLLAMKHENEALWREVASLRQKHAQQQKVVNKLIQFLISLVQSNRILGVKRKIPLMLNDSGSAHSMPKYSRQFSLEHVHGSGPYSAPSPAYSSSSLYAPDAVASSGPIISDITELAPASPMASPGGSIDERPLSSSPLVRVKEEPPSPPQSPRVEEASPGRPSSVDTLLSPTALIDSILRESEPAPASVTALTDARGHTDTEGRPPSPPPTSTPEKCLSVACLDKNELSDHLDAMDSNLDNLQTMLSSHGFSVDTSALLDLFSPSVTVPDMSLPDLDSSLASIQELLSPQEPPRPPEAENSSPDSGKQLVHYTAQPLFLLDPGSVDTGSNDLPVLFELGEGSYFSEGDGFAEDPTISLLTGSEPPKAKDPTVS
Sequence of ETV6 (P41212 whole entry): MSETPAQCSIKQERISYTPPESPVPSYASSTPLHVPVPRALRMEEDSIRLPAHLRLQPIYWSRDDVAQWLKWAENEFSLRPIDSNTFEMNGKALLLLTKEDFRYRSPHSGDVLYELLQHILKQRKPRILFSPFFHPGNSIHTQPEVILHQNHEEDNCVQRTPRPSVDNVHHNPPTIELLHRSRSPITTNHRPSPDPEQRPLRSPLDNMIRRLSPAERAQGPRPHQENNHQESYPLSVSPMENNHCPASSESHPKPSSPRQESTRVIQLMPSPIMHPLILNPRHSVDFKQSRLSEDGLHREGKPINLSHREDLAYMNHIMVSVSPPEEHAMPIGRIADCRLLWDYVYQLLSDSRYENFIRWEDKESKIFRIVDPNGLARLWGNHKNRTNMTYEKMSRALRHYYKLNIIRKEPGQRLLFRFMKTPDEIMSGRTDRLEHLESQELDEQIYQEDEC
Sequence of ETV1 (P50549 whole entry): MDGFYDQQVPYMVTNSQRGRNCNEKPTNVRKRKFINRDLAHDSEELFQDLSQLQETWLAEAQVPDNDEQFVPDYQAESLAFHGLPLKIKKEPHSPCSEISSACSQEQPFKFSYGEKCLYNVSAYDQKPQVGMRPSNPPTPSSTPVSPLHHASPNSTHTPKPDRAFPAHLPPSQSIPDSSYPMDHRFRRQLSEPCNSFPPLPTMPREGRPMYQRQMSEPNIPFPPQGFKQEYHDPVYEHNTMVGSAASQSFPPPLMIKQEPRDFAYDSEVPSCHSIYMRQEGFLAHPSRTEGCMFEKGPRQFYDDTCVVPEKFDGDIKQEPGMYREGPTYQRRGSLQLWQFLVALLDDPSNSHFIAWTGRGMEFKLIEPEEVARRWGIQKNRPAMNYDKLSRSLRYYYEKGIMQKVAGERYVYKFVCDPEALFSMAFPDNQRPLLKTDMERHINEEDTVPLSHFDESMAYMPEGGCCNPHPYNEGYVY
Sequence of CRX (O43186 whole entry): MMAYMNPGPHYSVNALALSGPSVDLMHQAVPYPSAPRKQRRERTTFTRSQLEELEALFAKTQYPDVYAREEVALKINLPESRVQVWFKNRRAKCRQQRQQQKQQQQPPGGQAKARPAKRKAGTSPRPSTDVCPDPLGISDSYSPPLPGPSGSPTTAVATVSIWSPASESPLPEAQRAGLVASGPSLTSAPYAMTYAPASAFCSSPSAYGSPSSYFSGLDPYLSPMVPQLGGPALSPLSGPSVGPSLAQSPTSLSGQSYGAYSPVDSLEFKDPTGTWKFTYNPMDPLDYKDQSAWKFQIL
Sequence of ETV5 (P41161 whole entry): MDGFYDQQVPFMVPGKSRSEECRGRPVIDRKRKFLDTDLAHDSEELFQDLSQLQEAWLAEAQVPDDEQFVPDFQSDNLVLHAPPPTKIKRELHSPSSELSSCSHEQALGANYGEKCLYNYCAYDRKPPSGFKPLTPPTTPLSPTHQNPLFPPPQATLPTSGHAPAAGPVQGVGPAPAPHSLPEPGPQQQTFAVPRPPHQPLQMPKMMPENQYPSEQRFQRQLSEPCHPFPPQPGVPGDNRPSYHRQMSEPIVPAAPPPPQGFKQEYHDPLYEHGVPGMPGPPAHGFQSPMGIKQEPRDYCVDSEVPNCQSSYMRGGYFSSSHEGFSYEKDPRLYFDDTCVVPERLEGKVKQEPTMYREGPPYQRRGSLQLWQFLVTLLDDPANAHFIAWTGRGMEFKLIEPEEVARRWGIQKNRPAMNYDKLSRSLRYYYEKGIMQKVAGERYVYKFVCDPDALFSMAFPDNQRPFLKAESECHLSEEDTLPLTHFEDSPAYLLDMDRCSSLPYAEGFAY

As for CATACT, the binding signal with FEV was 1.27 fold enrichment (6-mer frequency, TF over GST control); in the test with ETV5, 1.2 fold enrichment (6-mer frequency, TF over GST control); with HSF1, 1.2 fold enrichment (6-mer frequency, TF over GST control); in the test with SPIC it was 1.23 fold enrichment (6-mer frequency, TF over GST control); with ELF4 it was 1.35 fold enrichment (6-mer frequency, TF over GST control); with ELK4, 1.34 fold enrichment (6-mer frequency, TF over GST control). The binding signal was 1.47 fold enrichment (6-mer frequency, TF over GST control) with ETV2; 1.34 fold enrichment (6-mer frequency, TF over GST control) in the test with ELF3; 1.24 fold enrichment (6-mer frequency, TF over GST control) with CRX; 1.33 fold enrichment (6-mer frequency, TF over GST control) in the test with ETV1; 1.3 fold enrichment (6-mer frequency, TF over GST control) with ERF; 1.33 fold enrichment (6-mer frequency, TF over GST control) with ETV3L. Moreover, the binding signal with ETS2 is 1.32 fold enrichment (6-mer frequency, TF over GST control); with SPDEF, 1.23 fold enrichment (6-mer frequency, TF over GST control); with ETV7, 1.28 fold enrichment (6-mer frequency, TF over GST control); with ELF5, 1.27 fold enrichment (6-mer frequency, TF over GST control); in the test with ETV3, 1.36 fold enrichment (6-mer frequency, TF over GST control); in the test with ETV6, 1.26 fold enrichment (6-mer frequency, TF over GST control).
